# Experimental data published in PubChem BioAssay (NCI).
# About 83,000 compounds went through this panel and 20% of them were active in at least one assay; those are over-represented in the sample as a whole.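 96-well plates, one dose, 48 hours. Percent growth reported; active if below 10.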 A number with no mark means an inactive call. Active and inactive are the calls of the source.
# Key:
# Test in all cases: NCI-60 one-dose screen, 48 h (100 = growth as untreated, 0 = no growth, -100 = all killed)
# NCI-H23 lung = settings: 10 µM unless noted
# NCI-H226 lung = settings: 10 µM unless noted
# NCI-H322M lung = settings: 10 µM unless noted
# HOP-62 NSCLC = settings: 10 µM unless noted
# NCI-H460 lung = settings: 10 µM unless noted
# HOP-92 NSCLC = settings: 10 µM
# NCI-H522 lung = settings: 10 µM unless noted
# A549/ATCC NSCLC = settings: 10 µM unless noted
# 786-0 renal = settings: 10 µM unless noted
# COLO 205 colon = settings: 10 µM unless noted
# DU-145 prostate = settings: 10 µM unless noted
# K-562 leukemia = settings: 10 µM unless noted
# MALME-3M melanoma = settings: 10 µM unless noted
# MDA-MB-231 breast = settings: 10 µM unless noted
# RXF 393 renal = settings: 10 µM unless noted
# SF-268 CNS = settings: 10 µM unless noted
# SF-295 CNS = settings: 10 µM unless noted
# SF-539 CNS = settings: 10 µM unless noted
# UACC-257 melanoma = settings: 10 µM unless noted
SMILES,growth (NCI-H23 lung),growth (NCI-H226 lung),growth (NCI-H322M lung),growth (HOP-62 NSCLC),growth (NCI-H460 lung),growth (HOP-92 NSCLC),growth (NCI-H522 lung),growth (A549/ATCC NSCLC),growth (786-0 renal),growth (COLO 205 colon),growth (DU-145 prostate),growth (K-562 leukemia),growth (MALME-3M melanoma),growth (MDA-MB-231 breast),growth (RXF 393 renal),growth (SF-268 CNS),growth (SF-295 CNS),growth (SF-539 CNS),growth (UACC-257 melanoma)
Cc1ccc(-c2cc3nc(C(Cl)Cl)nc(-c4ccco4)n3n2)cc1,59.8%,87%,2.67% (active),-12.3% (active),-21.6% (active),-0.128% (active),94.5%,2.51% (active),59.5%,-39.4% (active),-24.3% (active),55.5%,93.3%,-21.7% (active),-46.1% (active),20.5%,-4.81% (active),-32.6% (active),57%
CCCCc1nc(/C=N/Nc2nc(Nc3ccccc3)nc(Nc3ccc(S(N)(=O)=O)cc3)n2)c(Cl)[nH]1,101%,99%,99.1%,101%,100%,60.1%,41.9%,108%,95.3%,72%,84.6%,38%,99.7%,67%,117%,65.9%,102%,81.2%,108%
O=C1CC(=O)N2CSCN(C(c3ccccc3)c3nc4ncncc4[nH]3)C2=N1 (centres undefined),99.7%,107%,106%,96.8%,112%,112%,93.9%,105%,104%,114%,110%,102%,80.5%,101%,105%,103%,99.1%,99.1%,108%
CNC(=O)c1c(NC(=O)c2cccc(C(F)(F)F)c2F)sc2c1CCC(=O)C2,8.64% (active),16.2%,82.4%,22.4%,7.32% (active),-21.5% (active),4.78% (active),14.7%,18.1%,-6.56% (active),30.6%,13.2%,6.12% (active),-28.8% (active),-11.4% (active),16.7%,-6.97% (active),-56% (active),-1.77% (active)
NS(=O)(=O)c1ccc(Nc2nc(N/N=C/c3ccc(Cl)cc3)nc(Nc3ccccc3)n2)cc1,87.1%,81.4%,93.1%,83.1%,72.2%,91%,79.1%,62.6%,40.3%,73.8%,72.7%,59.9%,88.3%,86.7%,-11.5% (active),73.7%,58.6%,53.8%,89.5%
N#Cc1cccc(CN2CCc3ncn(Cc4ccc(Cl)cc4)c(=O)c3C2)c1,26.2%,30.4%,42.9%,31.2%,13.5%,30.3%,16.6%,24.9%,42.8%,11.7%,26.9%,24.2%,41.5%,26.9%,14.3%,27.2%,8.57% (active),33.6%,12.3%
COc1ccccc1N1CCN(C2=CC(=O)C(C)=C(C)C2=O)CC1,99.5%,96.9%,112%,103%,102%,117%,88.1%,102%,108%,112%,105%,96.9%,104%,102%,97.7%,101%,103%,100%,96.4%
Nc1ccccc1NC(=O)c1ccc(NC(=O)C/C=C/c2cccnc2)cc1,41.6%,46.6%,47.6%,36.5%,46.8%,11.3%,7.23% (active),47.2%,53.3%,10.3%,14.1%,17.1%,18.1%,50.5%,-13.9% (active),35.3%,34.9%,7.57% (active),26.6%
O=C1CCCc2nc(Nc3ccc(S(=O)(=O)Nc4ccc([N+](=O)[O-])cc4)cc3)ncc21,102%,109%,106%,111%,103%,121%,87.7%,104%,99.9%,121%,105%,92.2%,107%,99.6%,103%,96.2%,101%,92.8%,102%
O=C1[C@H]2Cc3c([nH]c4ccccc34)[C@@H](c3ccc(Cl)cc3)N2C(=O)CN1C1CCN(Cc2ccccc2)CC1,73.8%,49%,57.1%,74.8%,29.8%,42.5%,81.1%,43.8%,64.3%,50.6%,55.2%,9.91% (active),72.9%,55.2%,41%,50%,64.9%,63.7%,68%
C=C1CC[C@@H]2[C@]3(C)COC(c4ccccc4)O[C@@H]3CC[C@@]2(C)[C@@H]1C/C=C1/C(=O)OC[C@H]1O (some centres undefined),96.8%,96.1%,97.1%,110%,99.8%,105%,63.5%,92.6%,111%,108%,92.1%,43.7%,110%,99.3%,127%,97.5%,102%,92.1%,85%
CS(=O)(=O)c1ccc(-c2nn(-c3ccccc3)cc2/C=N/NC(=O)c2nc(N)n[nH]2)cc1,96.3%,101%,104%,103%,83%,103%,94.2%,97.3%,96.8%,96.3%,90%,59.4%,90%,98.4%,117%,103%,103%,99.3%,98.3%
CCN(CC)c1cn(-c2ccc(S(N)(=O)=O)cc2)nn1,109%,109%,110%,112%,106%,99%,92.9%,105%,106%,109%,105%,91.6%,103%,102%,114%,101%,101%,99.6%,99.7%
CCCCNNC(=O)c1ccc(-c2cccc(F)c2F)cc1,38.1%,39.5%,42.4%,28.5%,30%,-3.72% (active),4.69% (active),34.2%,50.8%,4.96% (active),28.9%,21.8%,9.92% (active),51.3%,-34% (active),55.6%,28.2%,40.8%,23.5%
NS(=O)(=O)c1ccc(Nc2nc(N/N=C/CCc3ccccc3)nc(Nc3ccccc3)n2)cc1,104%,104%,108%,108%,104%,97.4%,87.1%,106%,93.6%,105%,109%,96.7%,113%,97.5%,96%,107%,106%,98.3%,112%
NS(=O)(=O)c1ccc(Nc2nc(N/N=C/c3c[nH]c4ccccc34)nc(Nc3ccccc3)n2)cc1,47.1%,42%,54.4%,63.8%,41.2%,61.4%,31.6%,78.3%,41.8%,40.9%,43.4%,23%,46.1%,48.8%,-25.2% (active),59.2%,31.5%,47.6%,63.1%
